Test results: the supplement of paper PMC7411054
Where a name gives a salt, the structure may show the parent alone.

These compounds were tested on HepG2-TP53BP1-CLTA (assay: phenotypically active (imaging signature differs from DMSO and reproducible) at any of 0.3-9 uM (binary (1 = active, 0 = inactive)); higher = active). Details: treatment time: 24 h.
Outline: (§1)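 Fifteen reporter lines derived from A549, HepG2 and WPMY1 cells by gene editing, carrying BFP for segmentation plus GFP and RFP/FusionRed markers, were exposed to 0.3, 1, 3 or 9 µM for 24 h in four wells each and imaged live. Live-cell features from each well were normalised to solvent control wells. A well set counted as deviating when ≥3 of 4 wells lay beyond the 95th percentile of control Euclidean distances, and as reproducible when the median replicate Pearson correlation exceeded the 95th percentile of non-replicates. Phenotypic activity was assigned only when both criteria were met.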

Phenotypically active, inactive:
COc1cc(OC)c2cc(-c3ccncc3)cnc2c1 [DMPQ dihydrochloride] 0
Cn1cc(CCn2cnc(-c3cnn(C)c3)c2-c2ccc(C#N)cc2)cn1 0
O=C(O)Cc1cccc(OCCCN(Cc2cccc(C(F)(F)F)c2Cl)CC(c2ccccc2)c2ccccc2)c1 [GW 3965 hydrochloride] 0
CCOP(=O)(OCC)C(=Cc1cc(C(C)(C)C)c(O)c(C(C)(C)C)c1)P(=O)(OCC)OCC 0
O=C([C@H](Cc1cccc(C(F)(F)F)c1)NS(=O)(=O)c1cc(F)c2c(c1)CCNC2)N1CCCC1 [(S)-PFI 2 hydrochloride] 0
COc1ccc(CNC(=O)Nc2ncc([N+](=O)[O-])s2)cc1 0
CC(C)(C)c1ccc2cc(C#N)c(C#N)cc2c1 0
Clc1ccccc1C(c1ccccc1)(c1ccccc1)n1ccnc1 [Clotrimazole] 0
CCCNCC(O)COc1ccccc1C(=O)CCc1ccccc1 (stereo not drawn) [propafenone] 0
O=C(O)[C@@H]1[C@H]2C[C@H]3c4[nH]c5ccccc5c4CCN3C[C@@H]2CC[C@@H]1O [Yohimbinic acid monohydrate] 0
COc1cc2ncnc(Nc3ccc(Cl)cc3F)c2cc1OC 0
Cc1ccc(NC(=O)c2cccc(N(C)C)c2)cc1NC(=O)c1ccc(O)cc1 0
COc1cc2c(cc1OCCCN1CCCC1)N=C(N)C21CCC1 0
CC#CC(=O)N1CCC[C@H]1c1nc(-c2ccc(C(=O)Nc3ccccn3)cc2)c2c(N)nccn12 [acalabrutinib] 0
NC(=O)c1cccc(-c2cc(Nc3ccc(OC(F)(F)F)cc3)ncn2)c1 0
NS(=O)(=O)c1nn2cc(-c3ccccc3)nc2s1 0

Phenotypically active, active:
CC/C(=C(\CC)c1ccc(O)c(CN(CC)CC)c1)c1ccc(O)c(CN(CC)CC)c1 1
CNCCC(Oc1ccc(C(F)(F)F)cc1)c1ccccc1 (stereo not drawn) [fluoxetine] 1
Cn1cc(C2=C(c3ccc(Cl)cc3Cl)C(=O)NC2=O)c2ccccc21 1
CC(C)COCC(CN(Cc1ccccc1)c1ccccc1)N1CCCC1 (stereo not drawn) [bepridil] 1
O=C(NOCC1CC1)c1ccc(F)c(F)c1Nc1ccc(I)cc1Cl 1
COc1ccc(CCNCc2ccc(OCc3ccc(Cl)nc3)c(OC)c2)cc1OC [SBE 13 hydrochloride] 1
N#C/C(=C(/N)Sc1ccc(N)cc1)c1ccccc1C(F)(F)F 1
Cc1noc(C)c1Cn1cc(C#N)c2cc(Oc3ccc(NC(=O)[C@@H]4CCCN4)cc3)ccc21 1
CCCS(=O)(=O)Nc1ccc(F)c(C(=O)c2c[nH]c3ncc(Cl)cc23)c1F 1
COc1c(C=O)c(O)cc2c1C(=O)c1ccccc1C2=O [Damnacanthal] 1
C[C@H]1Oc2cc(cnc2N)-c2c(nn(C)c2C#N)CN(C)C(=O)c2ccc(F)cc21 1
CC(C)OC(=O)c1cc2c(OCC(O)CNC(C)(C)C)cccc2[nH]1 (stereo not drawn) 1
COc1ccccc1OCCNCC(O)COc1cccc2[nH]c3ccccc3c12 (stereo not drawn) [Carvedilol] 1
CCCCOc1cc(C(=O)NCCN(CC)CC)c2ccccc2n1 [cinchocaine] 1
O=S(=O)(c1cccc2cnccc12)N1CCCNCC1 [fasudil] 1
CSc1ccc2c(c1)N(CCC1CCCCN1C)c1ccccc1S2 (stereo not drawn) [thioridazine] 1
COc1cc(N2CCC(N)CC2)ccc1Nc1ncc(Cl)c(-c2c[nH]c3ccccc23)n1 1
Cc1noc(C)c1-c1ccc2c(c1)nc(CCc1ccc(OCCCN(C)C)cc1)n2CCN1CCOCC1 1
Cc1cc(Nc2ccc(NC(=O)c3ccc(Nc4ccnc5ccccc45)cc3)cc2)nc(N)n1 1
Cc1ccc(NC2=CC(=O)c3sc(C)nc3C2=O)cc1 [Ryuvidine] 1
C[C@]1(O)C[C@@H](c2nc(-c3ccc4ccc(-c5ccccc5)nc4c3)c3c(N)nccn32)C1 [linsitinib] 1
O=C(O)C[C@H](O)C[C@H](O)/C=C/c1c(C2CC2)nc2ccccc2c1-c1ccc(F)cc1 [Pitavastatin calcium] 1
CN1[C@@H]2CC[C@H]1C[C@@H](OC(c1ccccc1)c1ccccc1)C2 [benztropine] 1

What follows are compounds tested on HepG2-TUBA1B-RELA in the same assay as above. Details: treatment time: 24 h.
Outline: as §1

Phenotypically active, active:
CC/C(=C(\CC)c1ccc(O)c(CN(CC)CC)c1)c1ccc(O)c(CN(CC)CC)c1 1
CNCCC(Oc1ccc(C(F)(F)F)cc1)c1ccccc1 (stereo not drawn) [fluoxetine] 1
CC(C)COCC(CN(Cc1ccccc1)c1ccccc1)N1CCCC1 (stereo not drawn) [bepridil] 1
O=C(NOCC1CC1)c1ccc(F)c(F)c1Nc1ccc(I)cc1Cl 1
COc1ccc(CCNCc2ccc(OCc3ccc(Cl)nc3)c(OC)c2)cc1OC [SBE 13 hydrochloride] 1
O=C(O)Cc1cccc(OCCCN(Cc2cccc(C(F)(F)F)c2Cl)CC(c2ccccc2)c2ccccc2)c1 [GW 3965 hydrochloride] 1
N#C/C(=C(/N)Sc1ccc(N)cc1)c1ccccc1C(F)(F)F 1
Cc1noc(C)c1Cn1cc(C#N)c2cc(Oc3ccc(NC(=O)[C@@H]4CCCN4)cc3)ccc21 1
CCCS(=O)(=O)Nc1ccc(F)c(C(=O)c2c[nH]c3ncc(Cl)cc23)c1F 1
C[C@H]1Oc2cc(cnc2N)-c2c(nn(C)c2C#N)CN(C)C(=O)c2ccc(F)cc21 1
CC(C)OC(=O)c1cc2c(OCC(O)CNC(C)(C)C)cccc2[nH]1 (stereo not drawn) 1
COc1ccccc1OCCNCC(O)COc1cccc2[nH]c3ccccc3c12 (stereo not drawn) [Carvedilol] 1
O=S(=O)(c1cccc2cnccc12)N1CCCNCC1 [fasudil] 1
CSc1ccc2c(c1)N(CCC1CCCCN1C)c1ccccc1S2 (stereo not drawn) [thioridazine] 1
CCCNCC(O)COc1ccccc1C(=O)CCc1ccccc1 (stereo not drawn) [propafenone] 1
COc1cc(N2CCC(N)CC2)ccc1Nc1ncc(Cl)c(-c2c[nH]c3ccccc23)n1 1
Cc1noc(C)c1-c1ccc2c(c1)nc(CCc1ccc(OCCCN(C)C)cc1)n2CCN1CCOCC1 1
Cc1cc(Nc2ccc(NC(=O)c3ccc(Nc4ccnc5ccccc45)cc3)cc2)nc(N)n1 1
C[C@]1(O)C[C@@H](c2nc(-c3ccc4ccc(-c5ccccc5)nc4c3)c3c(N)nccn32)C1 [linsitinib] 1
O=C(O)C[C@H](O)C[C@H](O)/C=C/c1c(C2CC2)nc2ccccc2c1-c1ccc(F)cc1 [Pitavastatin calcium] 1
CN1[C@@H]2CC[C@H]1C[C@@H](OC(c1ccccc1)c1ccccc1)C2 [benztropine] 1
NS(=O)(=O)c1nn2cc(-c3ccccc3)nc2s1 1

Phenotypically active, inactive:
Cn1cc(C2=C(c3ccc(Cl)cc3Cl)C(=O)NC2=O)c2ccccc21 0
COc1cc(OC)c2cc(-c3ccncc3)cnc2c1 [DMPQ dihydrochloride] 0
Cn1cc(CCn2cnc(-c3cnn(C)c3)c2-c2ccc(C#N)cc2)cn1 0
CCOP(=O)(OCC)C(=Cc1cc(C(C)(C)C)c(O)c(C(C)(C)C)c1)P(=O)(OCC)OCC 0
O=C([C@H](Cc1cccc(C(F)(F)F)c1)NS(=O)(=O)c1cc(F)c2c(c1)CCNC2)N1CCCC1 [(S)-PFI 2 hydrochloride] 0
COc1c(C=O)c(O)cc2c1C(=O)c1ccccc1C2=O [Damnacanthal] 0
COc1ccc(CNC(=O)Nc2ncc([N+](=O)[O-])s2)cc1 0
CC(C)(C)c1ccc2cc(C#N)c(C#N)cc2c1 0
CCCCOc1cc(C(=O)NCCN(CC)CC)c2ccccc2n1 [cinchocaine] 0
Clc1ccccc1C(c1ccccc1)(c1ccccc1)n1ccnc1 [Clotrimazole] 0
O=C(O)[C@@H]1[C@H]2C[C@H]3c4[nH]c5ccccc5c4CCN3C[C@@H]2CC[C@@H]1O [Yohimbinic acid monohydrate] 0
COc1cc2ncnc(Nc3ccc(Cl)cc3F)c2cc1OC 0
Cc1ccc(NC(=O)c2cccc(N(C)C)c2)cc1NC(=O)c1ccc(O)cc1 0
Cc1ccc(NC2=CC(=O)c3sc(C)nc3C2=O)cc1 [Ryuvidine] 0
COc1cc2c(cc1OCCCN1CCCC1)N=C(N)C21CCC1 0
CC#CC(=O)N1CCC[C@H]1c1nc(-c2ccc(C(=O)Nc3ccccn3)cc2)c2c(N)nccn12 [acalabrutinib] 0
NC(=O)c1cccc(-c2cc(Nc3ccc(OC(F)(F)F)cc3)ncn2)c1 0
